Data published in PubChem BioAssay AID1159580 (chemical genetic matrix, 2015).
About 2,000 (36%) of roughly 5,500 compounds were called active. About 18% were inconclusive and are not listed. Cut-off read from the data, not from the text of the source: active = normalized growth mostly below about 0.91 (no sharp cut-off); inconclusive = no clear call, values can overlap the other calls; inactive = mostly above about 0.92. The list shows a part of the results.

Test: chemical genetic growth profiling, strain panel (AID 1159580);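 note: tested at 20 µM; growth read once vehicle control cultures reached saturation at 30 °C; 1 = growth at the plate median or of vehicle wells; lower values mean less growth of the strain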
Conditions: growth OD

Measured: normalized growth

COc1ccc(-c2cc(=O)c3c(OC)cc(OC)cc3o2)cc1
inactive: S. cerevisiae deletion strains, locus YAL013W, strain DEP1, stronger effect = lower value 0.981 | S. cerevisiae deletion strains, locus YBR021W, strain FUR4, stronger effect = lower value 0.903 | S. cerevisiae deletion strains, locus YBR229C, strain ROT2, stronger effect = lower value 1 | S. cerevisiae deletion strains, locus YCL029C, strain bik1, stronger effect = lower value 1.01 | S. cerevisiae deletion strains, locus YDL035C, strain GPR1, stronger effect = lower value 0.981 | S. cerevisiae deletion strains, locus YDL074C, strain BRE1, stronger effect = lower value 0.905 | S. cerevisiae deletion strains, locus YDL101C, strain DUN1, stronger effect = lower value 0.988 | S. cerevisiae deletion strains, locus YDL134C, strain PPH21, stronger effect = lower value 0.984 | S. cerevisiae deletion strains, locus YDL185W, strain tfp1, stronger effect = lower value 0.996 | S. cerevisiae deletion strains, locus YDL192W, strain arf1, stronger effect = lower value 0.986 | S. cerevisiae deletion strains, locus YDR101C, strain arx1, stronger effect = lower value 0.977 | S. cerevisiae deletion strains, locus YDR150W, strain NUM1, stronger effect = lower value 1 | S. cerevisiae deletion strains, locus YDR162C, strain NBP2, stronger effect = lower value 0.944 | S. cerevisiae deletion strains, locus YDR318W, strain mcm21, stronger effect = lower value 0.973 | S. cerevisiae deletion strains, locus YDR388W, stronger effect = lower value 0.99 | S. cerevisiae deletion strains, locus YDR502C, strain sam2, stronger effect = lower value 0.963 | S. cerevisiae deletion strains, locus YEL061C, strain CIN8, stronger effect = lower value 0.997 | S. cerevisiae deletion strains, locus YER110C, stronger effect = lower value 1.02 | S. cerevisiae deletion strains, locus YER155C, strain BEM2, stronger effect = lower value 0.993 | S. cerevisiae deletion strains, locus YER167W, strain BCK2, stronger effect = lower value 0.989 | S. cerevisiae deletion strains, locus YGL078C, strain dbp3, stronger effect = lower value 1 | S. cerevisiae deletion strains, locus YGL086W, strain mad1, stronger effect = lower value 1 | S. cerevisiae deletion strains, locus YGL248W, strain PDE1, stronger effect = lower value 0.988 | S. cerevisiae deletion strains, locus YGR078C, strain PAC10, stronger effect = lower value 0.948 | S. cerevisiae deletion strains, locus YGR135W, strain pre9, stronger effect = lower value 0.926 | S. cerevisiae deletion strains, locus YGR229C, strain SMI1, stronger effect = lower value 0.873 | S. cerevisiae deletion strains, locus YGR252W, strain gcn5, stronger effect = lower value 0.834 | S. cerevisiae deletion strains, locus YHR030C, strain SLT2, stronger effect = lower value 0.997 | S. cerevisiae deletion strains, locus YHR079C, strain IRE1 (second series), stronger effect = lower value 0.979 | S. cerevisiae deletion strains, locus YHR094C, strain hxt1, stronger effect = lower value 1.01 | S. cerevisiae deletion strains, locus YHR129C, strain ARP1, stronger effect = lower value 0.99 | S. cerevisiae deletion strains, locus YHR200W, strain rpn10, stronger effect = lower value 0.992 | S. cerevisiae deletion strains, locus YIL066C, strain RNR3, stronger effect = lower value 0.965 | S. cerevisiae deletion strains, locus YIL073C, strain SPO22, stronger effect = lower value 0.983 | S. cerevisiae deletion strains, locus YIL125W, strain kgd1, stronger effect = lower value 1.01 | S. cerevisiae deletion strains, locus YIR030C, strain dcg1, stronger effect = lower value 0.993 | S. cerevisiae deletion strains, locus YJL095W, strain BCK1, stronger effect = lower value 0.888 | S. cerevisiae deletion strains, locus YJL134W, strain LCB3, stronger effect = lower value 0.994 | S. cerevisiae deletion strains, locus YJL168C, strain set2, stronger effect = lower value 0.998 | S. cerevisiae deletion strains, locus YJL187C, strain SWE1 (second series), stronger effect = lower value 0.957 | S. cerevisiae deletion strains, locus YJR043C, strain POL32, stronger effect = lower value 0.983 | S. cerevisiae deletion strains, locus YJR075W, strain HOC1, stronger effect = lower value 0.968 | S. cerevisiae deletion strains, locus YKL009W, strain mrt4, stronger effect = lower value 0.987 | S. cerevisiae deletion strains, locus YKL068W, stronger effect = lower value 1.01 | S. cerevisiae deletion strains, locus YKL085W, strain MDH1 (second series), stronger effect = lower value 1.01 | S. cerevisiae deletion strains, locus YKL085W, strain MDH1, stronger effect = lower value 1.01 | S. cerevisiae deletion strains, locus YKL190W, strain CNB1, stronger effect = lower value 0.996 | S. cerevisiae deletion strains, locus YKR001C, strain vps1, stronger effect = lower value 0.996 | S. cerevisiae deletion strains, locus YLR039C, strain RIC1, stronger effect = lower value 1.03 | S. cerevisiae deletion strains, locus YLR058C, strain SHM2, stronger effect = lower value 0.988 | S. cerevisiae deletion strains, locus YLR102C, strain apc9, stronger effect = lower value 0.998 | S. cerevisiae deletion strains, locus YLR262C, strain YPT6, stronger effect = lower value 1.02 | S. cerevisiae deletion strains, locus YLR268W, strain sec22, stronger effect = lower value 0.95 | S. cerevisiae deletion strains, locus YLR330W, strain CHS5, stronger effect = lower value 0.999 | S. cerevisiae deletion strains, locus YLR342W, strain FKS1 (second series), stronger effect = lower value 0.951 | S. cerevisiae deletion strains, locus YLR371W, strain rom2, stronger effect = lower value 1.01 | S. cerevisiae deletion strains, locus YLR418C, strain cdc73, stronger effect = lower value 0.869 | S. cerevisiae deletion strains, locus YML016C, strain PPZ1, stronger effect = lower value 1 | S. cerevisiae deletion strains, locus YML032C, strain rad52, stronger effect = lower value 0.969 | S. cerevisiae deletion strains, locus YML124C, strain tub3, stronger effect = lower value 1 | S. cerevisiae deletion strains, locus YMR078C, strain ctf18, stronger effect = lower value 0.988 | S. cerevisiae deletion strains, locus YMR223W, strain ubp8, stronger effect = lower value 0.972 | S. cerevisiae deletion strains, locus YMR263W, strain SAP30, stronger effect = lower value 0.95 | S. cerevisiae deletion strains, locus YMR307W, strain GAS1, stronger effect = lower value 0.839 | S. cerevisiae deletion strains, locus YNL067W, strain RPL9B, stronger effect = lower value 0.962 | S. cerevisiae deletion strains, locus YNL128W, strain TEP1, stronger effect = lower value 0.981 | S. cerevisiae deletion strains, locus YNL153C, strain GIM3, stronger effect = lower value 0.955 | S. cerevisiae deletion strains, locus YNL233W, strain BNI4, stronger effect = lower value 0.923 | S. cerevisiae deletion strains, locus YNL250W, strain rad50, stronger effect = lower value 1.01 | S. cerevisiae deletion strains, locus YNL271C, strain bni1, stronger effect = lower value 1.02 | S. cerevisiae deletion strains, locus YNL298W, strain CLA4, stronger effect = lower value 1 | S. cerevisiae deletion strains, locus YNL307C, strain MCK1, stronger effect = lower value 0.93 | S. cerevisiae deletion strains, locus YNL322C, strain KRE1, stronger effect = lower value 1.01 | S. cerevisiae deletion strains, locus YNR052C, strain pop2, stronger effect = lower value 0.995 | S. cerevisiae deletion strains, locus YOL006C, strain TOP1, stronger effect = lower value 0.858 | S. cerevisiae deletion strains, locus YOL012C, strain htz1 1.8 | S. cerevisiae deletion strains, locus YOL147C, strain pex11, stronger effect = lower value 0.989 | S. cerevisiae deletion strains, locus YOR061W, strain CKA2, stronger effect = lower value 0.999 | S. cerevisiae deletion strains, locus YOR069W, strain VPS5, stronger effect = lower value 1 | S. cerevisiae deletion strains, locus YOR136W, strain idh2, stronger effect = lower value 0.996 | S. cerevisiae deletion strains, locus YOR144C, strain elg1, stronger effect = lower value 1 | S. cerevisiae deletion strains, locus YOR184W, strain ser1, stronger effect = lower value 0.967 | S. cerevisiae deletion strains, locus YOR316C, strain cot1, stronger effect = lower value 1 | S. cerevisiae deletion strains, locus YPL055C, strain LGE1, stronger effect = lower value 0.92 | S. cerevisiae deletion strains, locus YPL241C, strain CIN2, stronger effect = lower value 0.996 | S. cerevisiae deletion strains, locus YPR119W, strain clb2, stronger effect = lower value 1 | S. cerevisiae deletion strains, locus YPR141C, strain kar3, stronger effect = lower value 1.01 | S. cerevisiae deletion strains, locus YPR163C, strain tif3, stronger effect = lower value 0.971 | S. cerevisiae deletion strains, locus YPR167C, strain met16, stronger effect = lower value 1 | S. cerevisiae deletion strains, strain wtn01, stronger effect = lower value 0.963 | S. cerevisiae strains, strain wild type, stronger effect = lower value 0.992
